The record followed here is PubChem BioAssay (NCI).

Compounds without any hit were thinned out: in the full panel of roughly 83,000, 20% have a hit.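 Values shown are percent growth following 48 h exposure of cells in 96-well plates to a single concentration of compound; below 10 was considered active.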 Values without a mark were called inactive. Calls of active or inactive are those of the source.

Holding throughout (test): NCI-60 one-dose screen, 48 h (100 = growth as untreated, 0 = no growth, -100 = all killed)
Settings in all cases: 10 µM unless noted

Assay [1] concerns DU-145 prostate.
Assay [2] deals with K-562 leukemia.
Assay [3] has as its system MALME-3M melanoma.
Assay [4] concerns MDA-MB-231 breast.
In assay [5] the test system is RXF 393 renal.
For assay [6], the system named is SF-268 CNS.
Assay [7] relates to SF-295 CNS.
The test system of assay [8] is SF-539 CNS.
The subject of assay [9] is UACC-257 melanoma.
For assay [10], the system named is M14 melanoma.
The subject of assay [11] is HCT-15 colon.
Assay [12] has as its system SNB-75 CNS.
For assay [13], the system named is SNB-19 CNS.
Assay [14] relates to U251 CNS.
In assay [15] the test system is PC-3 prostate.
For assay [16], the system named is SK-MEL-5 melanoma.
The subject of assay [17] is UACC-62 melanoma.
Assay [18] relates to LOX IMVI melanoma.
Assay [19] concerns SK-MEL-28 melanoma.
Assay [20] relates to HT29 colon.

Regarding `CN1CCN(c2ccc(Nc3nc(NCCCNS(=O)(=O)c4ccc(C(F)(F)F)cc4)c4sccc4n3)cc2)CC1`, the growth in assay [1] is -8.78% (active); in assay [2] it was 5.24% (active); in [3], -87.8% (active); in assay [4] it was -60.1% (active); in assay [5], -87% (active); in assay [6] it was -53.3% (active). Further, the growth in assay [7] was -74.6% (active); in assay [8], -92.6% (active); in assay [9] it was -91.7% (active); in assay [10], -80.5% (active); in assay [11], -72.7% (active); in assay [12] it was -79.5% (active). In addition, the growth in assay [13] is 17.5%; in [14], -83.4% (active); in assay [15], 20.7%; in assay [16], -95% (active); in [17] it was -80.3% (active); in [18], -83.6% (active). In assay [19], the growth was -92.8% (active).
Consider `O=C1[C@H]2Cc3c([nH]c4ccccc34)[C@H](c3ccc(Br)cc3)N2C(=O)CN1C1CCN(CC2CCCCC2)CC1`, for which the growth is 79.4% in assay [1]; 6.13% (active) in assay [2]; 72.5% in assay [3]; 76.5% in assay [4]; 62.6% in assay [5]; 66.8% in assay [6]. Further, the growth in [7] was 113%; in assay [8], 75.3%; in assay [9], 97.4%; in assay [10], -17.4% (active); in [11], 38.8%; in assay [12], 52.6%. Moreover, the growth in assay [13] is 83.3%; in assay [14], 55.9%; in assay [15], 60.2%; in [16], 69.6%; in [17], 96.7%; in [18] it was -69.2% (active). In addition, the growth in [19] was 97.6%.
`O=C(O)c1ccc(-n2c(=O)n(-c3cccc(C(F)(F)F)c3)c(=O)c3cc(-c4ccc(F)cc4F)ccc32)cc1`: the growth in [1] is 25.9%; in [2], 5.71% (active); in assay [3], -12.8% (active); in assay [4] it was -25.8% (active); in assay [5], -1.85% (active); in [6], 22.1%. Besides, the growth was -12.6% (active) in assay [7]; 17.8% in [8]; -1.96% (active) in [9]; 18.6% in [10]; 10.4% in [11]; -12.1% (active) in assay [12]. The growth in [13] was 13.4%; in assay [14] it was 11.1%; in assay [15], 3.4% (active); in assay [16] it was -60.4% (active); in [17] it was -3.72% (active); in [18], 5.95% (active). Moreover, the growth in assay [19] was 26.1%.
With `Cc1ccc(N2CCN(C3=C(Cl)C(=O)c4ncccc4C3=O)CC2)cc1`, the growth was 51.7% in assay [1]; 6.28% (active) in assay [2]; 52.8% in [3]; 24.5% in assay [4]; 12.5% in [5]; 80.2% in [6]. Besides, the growth in [7] is 97.5%; in assay [8], 86.6%; in [9], 29.6%; in assay [10] it was 70.3%; in [11], 21%; in assay [12] it was 99.1%. Moreover, the growth in assay [13] is 70.3%; in assay [14] it was 72.4%; in assay [15], 63.3%; in assay [16] it was 90.4%; in [17] it was 29.2%; in [18] it was -32.6% (active).
On to `C#CCOc1ccccc1C(OC(=O)c1ccccc1)C(=O)NC(C)(C)C(C)(C)C` (centres undefined), for which the growth in [1] was 108%; in assay [2], 78.3%; in assay [3], 76.4%; in assay [4], 80.8%; in assay [5], 74.6%; in [6] it was 93.5%. The growth in [7] was 70.3%; in assay [8], 102%; in [9] it was 81.6%; in [10], 89.4%; in assay [11] it was 78.3%; in assay [12] it was 71.4%. The growth in [13] was 95.1%; in assay [14], 87.1%; in [15], 60.7%; in assay [16], 80.8%; in [17] it was 66.9%; in assay [18], 91.6%. The growth in assay [19] is 101%.
`NC1[C@H]2CN(c3cnc(C(=O)Nc4cc(F)cc5cccnc45)cn3)C[C@@H]12` (some centres undefined): the growth is 76.4% in assay [1]; 15% in [2]; 57.5% in [3]; 47.8% in [4]; 70.6% in [5]; 87.5% in [6]. Moreover, the growth in assay [7] is 96.4%; in assay [8], 76.9%; in assay [9], 97.7%; in [10] it was 79.3%; in assay [11], 32.2%; in [12], 56.7%. The growth in [13] was 75.2%; in assay [14], 60.7%; in [15], 65.7%; in assay [16], 89%; in [17], 92.1%; in assay [18], 71.5%. Further, the growth in assay [19] was 86.1%.
On to `C#Cc1nc(/C=C\CCCCCCC(=O)NO)cs1`, for which the growth in assay [1] was 39.2%; in assay [2], 14.7%; in assay [3], -19.8% (active); in assay [4], -11.8% (active); in assay [5] it was -4.23% (active); in assay [6], 79.4%. Also, the growth in [7] was 65.3%; in assay [8] it was -81.3% (active); in assay [9] it was 38.2%; in assay [10] it was 61.6%; in assay [11], 65.6%; in assay [20] it was 55%. For the same molecule, the growth in assay [12] was -57.7% (active); in assay [14], 70.6%; in [15], 66.9%; in assay [16] it was 31.9%; in assay [18], -82% (active); in [19], 54.1%.
On to `CC(C)C(/C=C/c1[nH]ncc1-c1cc(Cl)ccc1O)N1CCOCC1` (centres undefined), for which the growth is 100% in assay [1]; 82.3% in assay [2]; 106% in assay [3]; 106% in assay [4]; 88.3% in [5]; 88.5% in assay [6]. Besides, the growth in assay [7] is 96%; in assay [8] it was 97.5%; in [9], 103%; in assay [10], 97.5%; in assay [11], 94.9%; in assay [20], 104%. In addition, the growth was 65.3% in assay [12]; 97.3% in assay [14]; 84.7% in assay [15]; 95% in [16]; 98.8% in assay [18]; 98.9% in assay [19].
